PubChem BioAssay (EPA / NIEHS)
Activity calls are given as the source filed them. Rule for the calls: active = hit-call score of the fitted dose curve at least 0.9, where 1 is the maximum; inactive = score below 0.9.

Experiments:
Details in all cases: mRNA level, 48 h; actives raise or lower the signal
[1] = read-out: JUN Transcription Factor, JUN (gene 3725); assay: LTEA_HepaRG_JUN: Life Technologies and Expression Analysis (LTEA) Assay for JUN Transcription Factor using HepaRG (AID 2283513)
Summary of the method: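 Gene-expression endpoint: JUN mRNA (qRT-PCR, normalized to three reference genes) in HepaRG cultures treated 48 h with chemicals, duplicate wells, 100 uM maximum with half-log dilutions; bidirectional fitting relative to 0.5% DMSO.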

[2] = read-out: Lipase C (LIPC), LIPC (gene 3990); assay: LTEA_HepaRG_LIPC: Life Technologies and Expression Analysis (LTEA) Assay for Lipase C (LIPC) using HepaRG (AID 2283514)
Summary of the method: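 In this multiplexed gene-expression screen, human HepaRG cultures received test chemicals for 48 h across eight concentrations with 100 uM highest, in duplicate. Values reflect LIPC mRNA induction or suppression versus DMSO vehicle, from normalized qRT-PCR.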

[3] = read-out: Lipoprotein lipase (LPL), LPL (gene 4023); assay: LTEA_HepaRG_LPL: Life Technologies and Expression Analysis (LTEA) Assay for Lipoprotein lipase (LPL) using HepaRG (AID 2283515)
Summary of the method: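 Concentration-response testing used half-log steps from 100 uM in 0.5% DMSO on human HepaRG cells, 48 h, duplicate wells. Phenobarbital 1 mM served as induction control; LPL mRNA was normalized to ACTB, GAPDH, POLR2A.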

[4] = read-out: MicroRNA 122 (MIR122), gene 406906; assay: LTEA_HepaRG_MIR122: Life Technologies and Expression Analysis (LTEA) Assay for MicroRNA 122 (MIR122) using HepaRG (AID 2283516); note: the transcript read is the microRNA miR-122
Summary of the method: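 Changes in transcript abundance, up or down relative to 0.5% DMSO vehicle, were scored after 48 h chemical treatment of HepaRG cells (maximum 100 uM). Quantification used TaqMan qRT-PCR normalized to housekeeping genes.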

[5] = read-out: matrix metalloproteinase-10 (MMP10), MMP10 (gene 4319); assay: LTEA_HepaRG_MMP10: Life Technologies and Expression Analysis (LTEA) Assay for matrix metalloproteinase-10 (MMP10) using HepaRG (AID 2283517)
Summary of the method: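 In differentiated HepaRG cultures kept in 0.5% DMSO, test chemicals act for 48 h over an eight-point range with a top dose of 100 uM. Expression is then quantified by TaqMan RT-PCR against ACTB, GAPDH and POLR2A.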

MYC, MYC (gene 4609) = assay: LTEA_HepaRG_MYC: Life Technologies and Expression Analysis (LTEA) Assay for MYC using HepaRG (AID 2283518)
Summary of the method: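 qRT-PCR read-out of MYC transcript (Fluidigm TaqMan, housekeeping-normalized) after 48 h chemical exposure of HepaRG cells; eight concentrations, top 100 uM, half-log steps. Bidirectional curve fitting against 0.5% DMSO vehicle baseline.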

[6] = read-out: matrix metalloproteinase-3 (MMP3), MMP3 (gene 4314); assay: LTEA_HepaRG_MMP3: Life Technologies and Expression Analysis (LTEA) Assay for matrix metalloproteinase-3 (MMP3) using HepaRG (AID 2283519)
Summary of the method: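 Human liver HepaRG cultures received chemicals (top concentration 100 uM, 0.5% DMSO) for 48 h in duplicate. MMP3 mRNA induction or loss was then assessed via TaqMan qRT-PCR with housekeeping-gene normalisation.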

[7] = read-out: Paternally Expressed 10 (PEG10), PEG10 (gene 23089); assay: LTEA_HepaRG_PEG10: Life Technologies and Expression Analysis (LTEA) Assay for Paternally Expressed 10 (PEG10) using HepaRG (AID 2283520);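 for AC50: PEG10 transcript by qRT-PCR normalised to ACTB GAPDH and POLR2A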
Summary of the method: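 After 48 h exposure of differentiated HepaRG cells (0.5% DMSO vehicle, eight concentrations up to 100 uM, duplicates), PEG10 mRNA was measured by TaqMan qRT-PCR. Values were normalised to endogenous control genes and analysed bidirectionally against vehicle.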

[8] = read-out: Protein phosphatase 2A (PPP2R4), PTPA (gene 5524); assay: LTEA_HepaRG_PPP2R4: Life Technologies and Expression Analysis (LTEA) Assay for Protein phosphatase 2A (PPP2R4) using HepaRG (AID 2283522)
Summary of the method: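 Using HepaRG cultures maintained in 0.5% DMSO, chemicals are tested 48 h at up to 100 uM in duplicate. Induction or suppression of PPP2R4 mRNA, measured by qRT-PCR, is fitted bidirectionally against the vehicle baseline.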

[9] = read-out: Nuclear factor NF-kappa-B p105 subunit (Homo sapiens) (UniProt P19838); assay: LTEA_HepaRG_NFKB1: Life Technologies and Expression Analysis (LTEA) Assay for Nuclear Factor Kappa B Subunit 1 (NFKB1) using HepaRG (AID 2283521)
Summary of the method: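 Differentiated human HepaRG cells were exposed for 48 h in serum-free induction medium to eight concentrations (top 100 uM, half-log steps, 0.5% DMSO), in duplicate. NFKB1 mRNA was measured by TaqMan qRT-PCR, normalized to ACTB/GAPDH/POLR2A, and fitted bidirectionally against DMSO.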

Measured: AC50

Sequence of Nuclear factor NF-kappa-B p105 subunit (Homo sapiens) (P19838 whole entry, looked up): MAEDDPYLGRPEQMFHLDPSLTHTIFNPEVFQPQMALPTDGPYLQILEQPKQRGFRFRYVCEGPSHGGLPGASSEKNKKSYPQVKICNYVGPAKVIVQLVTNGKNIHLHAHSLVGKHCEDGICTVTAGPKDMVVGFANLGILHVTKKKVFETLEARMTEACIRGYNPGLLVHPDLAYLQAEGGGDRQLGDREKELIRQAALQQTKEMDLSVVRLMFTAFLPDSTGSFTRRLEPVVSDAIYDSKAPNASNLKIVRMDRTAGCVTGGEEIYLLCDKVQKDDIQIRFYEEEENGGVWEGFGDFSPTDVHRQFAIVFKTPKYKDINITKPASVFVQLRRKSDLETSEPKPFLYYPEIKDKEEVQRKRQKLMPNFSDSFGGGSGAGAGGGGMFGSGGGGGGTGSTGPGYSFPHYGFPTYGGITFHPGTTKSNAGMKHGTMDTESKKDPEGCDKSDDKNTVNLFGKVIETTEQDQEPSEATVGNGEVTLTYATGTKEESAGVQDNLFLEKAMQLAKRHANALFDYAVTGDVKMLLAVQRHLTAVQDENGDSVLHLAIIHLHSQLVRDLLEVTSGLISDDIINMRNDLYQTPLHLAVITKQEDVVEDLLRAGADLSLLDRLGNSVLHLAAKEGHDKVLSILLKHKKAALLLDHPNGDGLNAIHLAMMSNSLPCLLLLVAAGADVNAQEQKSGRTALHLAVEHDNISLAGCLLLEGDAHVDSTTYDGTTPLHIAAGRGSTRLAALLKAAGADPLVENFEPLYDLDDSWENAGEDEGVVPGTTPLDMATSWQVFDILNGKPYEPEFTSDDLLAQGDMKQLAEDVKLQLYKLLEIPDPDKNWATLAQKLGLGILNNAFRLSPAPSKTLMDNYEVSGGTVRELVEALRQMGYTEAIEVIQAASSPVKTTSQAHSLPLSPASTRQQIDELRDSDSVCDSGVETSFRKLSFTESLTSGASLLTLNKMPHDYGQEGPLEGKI

O=C1NC(=O)C(c2ccccc2)(c2ccccc2)N1
not listed: [9]
inactive: all other assays above

CCCC[C@H]1CN(CC2CCOCC2)C(=O)OC12CCN(C1(C)CCN(C(=O)c3c(C)ncnc3C)CC1)CC2
not listed: [9]
inactive: all other assays above

CCCCOC(=O)CCCCC(=O)OCCCC
not listed: [8]
inactive: all other assays above

CCCCC(CC)CO (stereo unspecified)
not listed: [8]
inactive: all other assays above

CS(=O)(=O)c1ccc([C@@H](C[C@H]2CCC(=O)C2)C(=O)Nc2cnccn2)cc1Cl
active: [1] 1.43 µM | [2] 1.08 µM | [3] 0.934 µM | [4] 1.41 µM | MYC, MYC (gene 4609) 1.14 µM | [6] 1.16 µM | [9] 1.38 µM | [8] 0.49 µM
inactive: [5] | [7]

C=CCCCCCCCCCCCC
not listed: [8]
inactive: all other assays above

Oc1ccccc1O
not listed: [9]
inactive: all other assays above

Cc1ccc(C(C)(C)C)c(O)c1
inactive: all assays above

O=C(N[C@@H](c1ccccc1)[C@@H]1CCCCN1)c1cccc(C(F)(F)F)c1Cl
active: [1] 65 µM | [3] 84.7 µM | [5] 35 µM | MYC, MYC (gene 4609) 50 µM | [6] 87.1 µM | [7] 50 µM | [8] 89.5 µM
inactive: [2] | [4] | [9]

O=C1CCCCC1
inactive: all assays above

COC(=O)CCC(=O)OC
inactive: all assays above

CC(C)NCC(O)c1ccc(O)c(O)c1 (stereo unspecified)
active: [2] 0.227 µM | [3] 0.319 µM | [7] 0.149 µM
not listed: [8] | [9]
inactive: all other assays above

CCOCCOCCO
inactive: all assays above

Cc1ccc(-c2cc(C(F)(F)F)nn2-c2ccc(S(N)(=O)=O)cc2)cc1
active: [1] 83.4 µM | [3] 87.4 µM | MYC, MYC (gene 4609) 67.3 µM | [7] 64.2 µM | [9] 70.2 µM
inactive: [2] | [4] | [5] | [6] | [8]

CC(C)COC(=O)CCCCC(=O)OCC(C)C
not listed: [8]
inactive: all other assays above

CO[C@@H]1COCC[C@@H]1N[C@@H]1CC[C@@](C(=O)N2CCc3ncc(C(F)(F)F)cc3C2)(C(C)C)C1
not listed: MYC, MYC (gene 4609) | [8]
inactive: all other assays above

O=C(O)c1[nH]n(-c2ccc(S(=O)(=O)O)cc2)c(=O)c1N=Nc1ccc(S(=O)(=O)O)cc1
not listed: MYC, MYC (gene 4609) | [8]
inactive: all other assays above

CC(C)(O)c1ccc(CNC(=O)c2cccnc2Oc2ccc(F)cc2)cc1
active: [6] 73.2 µM
not listed: [9]
inactive: all other assays above

COC(=O)CCCC(=O)OC
not listed: MYC, MYC (gene 4609) | [8]
inactive: all other assays above

O=C1OC(c2ccc(O)cc2)(c2ccc(O)cc2)c2ccccc21
active: [2] 77.4 µM | [3] 72.5 µM | [4] 50 µM | [7] 76.1 µM
inactive: all other assays above

c1ccc2occc2c1
not listed: [8]
inactive: all other assays above

CC(=O)S[C@H](C(=O)N[C@H]1Cc2ccccc2[C@H]2CCC[C@@H](C(=O)O)N2C1=O)C(C)C
not listed: [8]
inactive: all other assays above

O=NO
not listed: [8]
inactive: all other assays above

NC(=Nc1ccccc1)Nc1ccccc1
active: [7] 19.3 µM
not listed: MYC, MYC (gene 4609) | [8] | [9]
inactive: all other assays above

O=Cc1ccccc1C=O
not listed: [8] | [9]
inactive: all other assays above

CCc1nc(N)nc(N)c1-c1ccc(Cl)cc1
inactive: [1] | [5] | [6]
active: [2] 68.6 µM | [3] 75.1 µM | [4] 33.2 µM | MYC, MYC (gene 4609) 78.7 µM | [7] 38.9 µM

CCCCC(CC)COP(=O)(OCC(CC)CCCC)OCC(CC)CCCC (stereo unspecified)
not listed: [8]
inactive: all other assays above

CC(N)=O
not listed: MYC, MYC (gene 4609) | [8] | [9]
inactive: all other assays above

O=C(O)c1cccnc1
not listed: [8]
inactive: all other assays above

CCCCCCCCCCCCCCCCO
not listed: MYC, MYC (gene 4609)
inactive: all other assays above

CCN(CC)CCOc1ccc(C(=C(Cl)c2ccccc2)c2ccccc2)cc1
inactive: [6] | [7]
active: [1] 66.2 µM | [3] 17.8 µM | [4] 78.8 µM | [5] 28.8 µM | MYC, MYC (gene 4609) 56.1 µM | [9] 77.1 µM

NC=O
not listed: MYC, MYC (gene 4609) | [8]
inactive: all other assays above

CC1=C(C)S(=O)(=O)CCS1(=O)=O
active: [1] 74.6 µM | [2] 85.8 µM | [3] 75.3 µM | [4] 75.2 µM
inactive: [5] | [6] | [7] | [9]

O=[Si]=O
not listed: MYC, MYC (gene 4609)
inactive: all other assays above

CC(=O)CC(c1ccccc1)c1c(O)c2ccccc2oc1=O (stereo unspecified)
not listed: [2] | [8] | [9]
inactive: all other assays above

COc1ccc(OC(F)(F)F)cc1CN[C@H]1CCCN[C@H]1c1ccccc1
inactive: [2] | [4] | [9]
active: [1] 78.9 µM | [3] 82.9 µM | [5] 75.8 µM | [6] 80.2 µM | [7] 55.2 µM

CCCCCCCCCC[N+](C)(C)[O-]
not listed: MYC, MYC (gene 4609) | [9]
inactive: all other assays above

O=C(O)CC(O)(CC(=O)O)C(=O)O
not listed: [2] | [8]
inactive: all other assays above

Cc1occc(=O)c1O
not listed: [5]
inactive: all other assays above

CN(C)C(=O)NC1(c2ccccc2)CCN(CC[C@@]2(c3ccc(F)c(F)c3)CN(C(=O)c3ccccc3)CCO2)CC1
active: [2] 47 µM | [3] 31.8 µM | [7] 1.35 µM
not listed: MYC, MYC (gene 4609) | [9]
inactive: all other assays above

CCC(C)N(C)C(=O)c1cc2ccccc2c(-c2ccccc2Cl)n1 (stereo unspecified)
active: [7] 13.1 µM
not listed: MYC, MYC (gene 4609)
inactive: all other assays above

CC(C)(C)c1ccccc1
not listed: MYC, MYC (gene 4609) | [9]
inactive: all other assays above
